TPT1 inh: C. albicans TPT1 enzyme inhibition; recombinant caTPT1, FP RNA substrate dephosphorylation; inhibition, % at 5 µM; actives 0.81% (n = 300,000);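 active = inhibition above the mean of all tested compounds plus 3 SD, set per screening campaign, cut at about 24% in these data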;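 note: plate controls were DMSO alone for no effect and ferristatin control at 100 nM for full effect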
IDE act: activators of human insulin-degrading enzyme in cells; P14735; HEK cells, FAbeta-B cleavage, fluorescence polarization; 0% vehicle, 100% cell-free pure enzyme wells; activation, % at 5.96 µM; actives 0.073% (n = 340,000); AID 493087;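 active = activation above the mean of all tested compounds plus 3 SD, set per screening campaign, cut at about 17% in these data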
Target sequence (P14735 whole entry, looked up): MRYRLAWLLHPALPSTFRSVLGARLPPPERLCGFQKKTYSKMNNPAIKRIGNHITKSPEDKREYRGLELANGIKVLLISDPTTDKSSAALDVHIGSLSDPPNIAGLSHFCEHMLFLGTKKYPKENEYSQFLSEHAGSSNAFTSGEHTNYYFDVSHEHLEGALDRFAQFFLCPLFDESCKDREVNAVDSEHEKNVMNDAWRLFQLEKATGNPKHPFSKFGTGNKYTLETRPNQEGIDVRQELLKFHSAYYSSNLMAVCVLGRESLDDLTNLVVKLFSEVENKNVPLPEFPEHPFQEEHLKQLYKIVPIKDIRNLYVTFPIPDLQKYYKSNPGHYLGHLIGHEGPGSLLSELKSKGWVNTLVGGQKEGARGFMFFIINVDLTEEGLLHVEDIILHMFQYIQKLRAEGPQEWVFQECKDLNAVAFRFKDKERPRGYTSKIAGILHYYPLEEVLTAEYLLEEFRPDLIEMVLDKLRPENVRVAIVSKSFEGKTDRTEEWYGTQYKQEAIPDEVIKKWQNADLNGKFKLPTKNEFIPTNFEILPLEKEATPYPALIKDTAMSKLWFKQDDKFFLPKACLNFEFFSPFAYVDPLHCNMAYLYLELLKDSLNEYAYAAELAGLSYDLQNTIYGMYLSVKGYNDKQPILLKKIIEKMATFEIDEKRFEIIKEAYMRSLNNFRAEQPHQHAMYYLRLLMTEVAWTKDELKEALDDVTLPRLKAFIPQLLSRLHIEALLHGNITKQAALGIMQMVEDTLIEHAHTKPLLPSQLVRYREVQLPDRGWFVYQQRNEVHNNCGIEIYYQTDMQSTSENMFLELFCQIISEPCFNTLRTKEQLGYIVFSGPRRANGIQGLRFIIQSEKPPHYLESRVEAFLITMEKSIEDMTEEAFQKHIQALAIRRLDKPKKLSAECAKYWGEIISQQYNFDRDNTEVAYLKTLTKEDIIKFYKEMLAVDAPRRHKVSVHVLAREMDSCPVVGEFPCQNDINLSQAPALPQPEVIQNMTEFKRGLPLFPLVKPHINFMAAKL
Rin1 Abl inh: inhibitors of human Rin1-Abl protein interaction; TR-FRET Rin1/Abl binding, biochemical; inhibition, % at 7.35 µM; actives 0.4% (n = 360,000); P00519+Q13671; in the data active = inhibition above about 5%, passing the limit was not always enough
Rpn11 inh: blocks the human proteasome subunit Rpn11. actives 0.59% (n = 360,000). O00487. human 26S proteasome, Ub4-pepOG fluorescence polarization; 20S core pre-blocked with epoxomicin. inhibition, % at 20 µM;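 active = inhibition at 20 µM, scaled to each plate's controls, above about 33%, limit read from the data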
Calb FLC: affects C. albicans growth with fluconazole; growth inhibition, % (test concentration not listed); C. albicans CaCi-2 (fluconazole-resistant clinical isolate) + fluconazole, Alamar Blue growth, 48 h; actives 0.57% (n = 300,000);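 active = growth inhibition above about 58% in most replicates, limit read from the data, passing the limit was not always enough; inconclusive = exactly half the replicates above a set limit; inactive = most replicates below a set limit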;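 note: all wells also contain fluconazole at 8 µg/ml as a sub-toxic cotreatment; 0% = median of DMSO wells and 100% = median of geldanamycin control wells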
IDE cell inh: cellular human IDE inhibition | HEK cells, FAbetaB cleavage, fluorescence polarization | actives 0.41% (n = 320,000) | AID 434962 | inhibition, % at 5.59 µM;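 active = percent inhibition above the average of all tested compounds plus 3 SD, set per screening campaign, cut at about 16% in these data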;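 note: IDE supplied by intact live HEK cells; FP after avidin binding of uncleaved biotin substrate so inhibition keeps polarization high; 0% = DMSO wells and 100% = 60 µM reference IDE inhibitor Ii1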
The depositor's hits bear a star. Shown are actives, neighbours in structure and some others; about 2.3% of the full set was active somewhere.

CC(=O)N1CCN(c2ncnc3sc(-c4ccccc4)cc23)CC1 was read as TPT1 inh -3, IDE act -6, Rin1 Abl inh 0, Rpn11 inh -2, Calb FLC 25 and IDE cell inh 12.
Screening Cc1cc(C)cc(C(O)c2ncc(-c3ccccc3F)[nH]2)c1 (configuration not stated) returned Rin1 Abl inh 0 and Rpn11 inh 1.
For COc1ccc(OCc2n(CC(=O)OC3CC(C)CCC3C(C)C)c3ccccc3[n+]2C)cc1 (configuration not stated) the results were TPT1 inh -3, IDE act 18*, Rin1 Abl inh 0, Rpn11 inh 3, Calb FLC -1 and IDE cell inh 0.
For COc1ccc(C(=O)Cc2cc(OC)c(OC)cc2C(=O)c2ccccc2F)cc1OC the results were TPT1 inh 6, IDE act 4, Rin1 Abl inh -1, Rpn11 inh 3, Calb FLC 22 and IDE cell inh -2.
For CN(C)c1ncc(C2=C(Cl)C(=O)C(N3CCCC3)=C(Cl)C2=O)s1 the results were TPT1 inh -3, IDE act 8, Rin1 Abl inh 11*, Rpn11 inh -18, Calb FLC -14 and IDE cell inh 2.
`CC1(C)CC(=O)C(N=Nc2cc(Cl)c(Cl)c(Cl)c2)=C(O)C1` gave TPT1 inh -5, IDE act -1, Rin1 Abl inh 1, Rpn11 inh 0, Calb FLC 6 and IDE cell inh -2.
For C=CCN1c2ccc(Br)cc2C(=O)CS1(=O)=O the results were IDE act -1, Rin1 Abl inh -2, Rpn11 inh 4 and IDE cell inh -1.
Oc1cccc(/C=N/NC(=S)Nc2cccnc2)c1O was read as TPT1 inh 10, IDE act -1, Rin1 Abl inh 0, Rpn11 inh 3, Calb FLC 10 and IDE cell inh 9.
For CCCCCc1ccc(-c2ccc(/C=C/C(=O)O)cc2)nc1 the results were TPT1 inh -5, IDE act -2, Rin1 Abl inh -5, Rpn11 inh -8, Calb FLC 81* and IDE cell inh 9.
`COc1ccc(/C=C(\C#N)C(=O)Nc2cc(C)c(Cl)cc2OC)cc1O` gave TPT1 inh 3, IDE act 20*, Rin1 Abl inh -1, Rpn11 inh 12, Calb FLC -4 and IDE cell inh -4.
`C/C(=N\NC(=O)CCC(=O)Nc1ccc(C)c(C)c1)C1CC1` gave IDE act 1, Rin1 Abl inh -1, Rpn11 inh -8 and Calb FLC 123*.
Cc1ccc(S(=O)(=O)Nc2ccc(O)c3cccnc23)cc1 was read as TPT1 inh 5, IDE act 1, Rin1 Abl inh 0, Rpn11 inh 6, Calb FLC 41 and IDE cell inh 0.
Screening COc1cccc(/C=N/Nc2cc(N3CCOCC3)ncn2)c1O returned TPT1 inh -3, IDE act 2, Rin1 Abl inh 2, Rpn11 inh -10, Calb FLC 98* and IDE cell inh 4.
`Cc1ccc(NC(=O)c2ccc(F)cc2F)cc1NS(C)(=O)=O` gave TPT1 inh 0, Rin1 Abl inh -2, Rpn11 inh 2, Calb FLC -6 and IDE cell inh 5.
`C=CC(C)(C)c1c2occc2c(O)c2ccc(=O)oc12` gave IDE act 4, Rin1 Abl inh 2, Rpn11 inh 5 and IDE cell inh 0.
For O=C(CN1C(=O)C(=O)N(C2CCCC2)C1=O)Nc1cc(Cl)ccc1[N+](=O)[O-] the results were IDE act 0, Rin1 Abl inh -2, Rpn11 inh -4 and IDE cell inh -7.
For O=[N+]([O-])c1cccc(-c2cc(-c3cc(Br)ccc3O)[nH]n2)c1 the results were TPT1 inh -2, IDE act -1, Rin1 Abl inh 2, Rpn11 inh -3, Calb FLC 84* and IDE cell inh -3.

Compound activity (PubChem)
